KinaseGlo FLuc: Counterscreen for Luciferase (Kinase-Glo TM) Inhibition; AID 1379, 2008; Kinase-Glo luciferase, ATP luminescence, 8 min; Potency, µM (doses to about 38.3 µM), for the others: top-dose activity change, negative = inhibition, hits mostly inhibitors; Luciferin 4-monooxygenase (Photuris pensylvanica), Q27757; 0.28% of 200,000 active; further: on the % scale 0 is the no-effect control and ±100 the full control effect; nearly all actives have a fitted effect of over 60% in size
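Compounds were added to a substrate mix at pH 7.2 (50 mM imidazole, 10 uM ATP, within the enzyme's linear range), followed by Kinase-Glo detection reagent; luminescence was measured after 8 minutes at ambient temperature.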
LMNA splice mod: qHTS Assay for Modulators of Lamin A Splicing; 0.01% of 200,000 active; HeLa LMNA splicing GFP/RFP minigene ratio, 48 h; Potency, µM (titrated, usually from 46.1 µM), inactives show at the highest dose ratio change, negative = inhibition, actives largely listed as inhibitors; AID 1487, 2009; active means well fitted inhibition curve with a large enough effect in the signal ratio, with a control signal flat, not every such curve was filed as active; inconclusive means small, poorly fitted or top-dose-only effect, or effect the other way, or a change in a side signal; the % refers to the signal ratio; further: on the % scale 0 is the no-effect control and ±100 the full control effect
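S3 HeLa stable clones carrying a lamin A-EGFP splicing minigene plus DsRed2 were seeded at 600 cells/well in Opti-MEM with 2% FBS, pin-dosed and incubated 48 h at 37°C. Acumen cytometry (488 nm) gave the GFP/RFP total-intensity ratio.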
HPGD inh: qHTS Assay for Inhibitors of HPGD (15-Hydroxyprostaglandin Dehydrogenase) | 15-hydroxyprostaglandin dehydrogenase [NAD(+)] (Homo sapiens), P15428 | purified HPGD, NADH fluorescence kinetic, PGE2 substrate | Potency, µM, inactives show top-dose activity change, negative = inhibition, hits mostly inhibitors | 4.3% of 150,000 active | AID 894, 2007; active means well fitted inhibition curve with a large enough effect, not every such curve was filed as active; inconclusive means small, poorly fitted or top-dose-only effect, or another doubt; inactive means no such curve, though single readings can be large or run the other way; further: on the % scale 0 is the no-effect control and ±100 the full control effect
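NADH formation kinetics: reaction with 30 uM PGE2 and 1 mM NAD+ (final), 20 nM enzyme, Tris-HCl pH 8 with Tween 20, after 15 min compound preincubation at room temperature. Fluorescence change, last versus first of five reads.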
HTT cytoprotect: qHTS Multiplex Assay to Identify Dual Action Probes in a Cell Model of Huntington: Cytoprotection (ATP); AID 1471, 2008; 0.14% of 230,000 active; Potency, µM (top dose mostly 56.4 µM), for the others: cytoprotection (ATP increase), actives largely listed as activators; PC12 HTT-Q103 induced, cytoprotection, ATP luminescence, 40 h; further: % of control where 0% means no effect; nearly all actives have a fitted effect of over 45% in size
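Compounds were screened for protection of PC12 cells against cell death after tebufenozide induction (100 nM final) of mutant Huntingtin exon 1 (Q103) fused to GFP.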
ALDH1A1 block: qHTS Assay for Inhibitors of Aldehyde Dehydrogenase 1 (ALDH1A1) | Purified ALDH1A1, NADH fluorescence, propionaldehyde substrate | Aldehyde dehydrogenase 1A1 (Homo sapiens), P00352 | AID 1030, 2008 | 7.3% of 220,000 active | Potency, µM (top dose mostly 75.3 µM), for inactives: at the top dose activity, negative = inhibition, hits mostly inhibitors; active means well fitted inhibition curve with a large enough effect, not every such curve was filed as active; inconclusive means small, poorly fitted or top-dose-only effect, or another doubt; inactive means no such curve, though single readings can be large or run the other way;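 further: plate controls were no enzyme wells and a reference inhibitor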
Target sequence (P00352 whole entry, looked up): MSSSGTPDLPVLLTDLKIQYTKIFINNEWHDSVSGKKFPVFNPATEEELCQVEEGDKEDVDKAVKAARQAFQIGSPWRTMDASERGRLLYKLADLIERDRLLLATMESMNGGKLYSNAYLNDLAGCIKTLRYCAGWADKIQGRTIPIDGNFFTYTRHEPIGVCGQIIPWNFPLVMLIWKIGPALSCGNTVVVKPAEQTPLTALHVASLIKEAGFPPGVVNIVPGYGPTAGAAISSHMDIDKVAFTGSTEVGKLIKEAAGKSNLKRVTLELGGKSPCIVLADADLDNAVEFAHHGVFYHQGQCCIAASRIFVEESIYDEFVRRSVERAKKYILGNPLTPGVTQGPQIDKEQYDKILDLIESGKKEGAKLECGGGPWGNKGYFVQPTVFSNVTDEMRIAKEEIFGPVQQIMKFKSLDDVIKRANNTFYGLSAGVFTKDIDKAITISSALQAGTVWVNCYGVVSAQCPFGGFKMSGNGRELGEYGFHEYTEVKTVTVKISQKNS
HttQ103 aggreg: qHTS Multiplex Assay to Identify Dual Action Probes in a Cell Model of Huntington: Aggregate Formation (GFP). PC12 HttQ103-GFP aggregates, Acumen cytometry, 40 h. Potency, µM (titrated, usually from 46.1 µM), for inactives: top-dose activity change, negative = inhibition, actives largely listed as inhibitors. 1.1% of 220,000 active. AID 1688, 2009; further: on the % scale 0 is the no-effect control and ±100 the full control effect; nearly all actives have a fitted effect of over 60% in size
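Ecdysone-promoter PC12 model expressing HTT exon 1 Q103 fused to GFP, induced by tebufenozide at 100 nM final. Compounds titrated; aggregates sized 1–25 µm scored on a 488 nm laser cytometer.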
* hit, by the source's call; ? = inconclusive; . = no result shown; ! = a repeat was not active; [ ] = remark or other dose. An excerpt weighted towards active compounds, which were near 9% of everything screened. Unless noted, the call rests on the fitted dose curve; in most records, active means well fitted curve in the direction sought with a large enough effect; inconclusive means small, poorly fitted or top-dose-only effect, or another doubt; inactive means no such curve, though single readings can be large; an effect the other way counts as inactive or inconclusive. Potency means the concentration at half of the fitted maximal effect.

SMILES	KinaseGlo FLuc	LMNA splice mod	HPGD inh	HTT cytoprotect	ALDH1A1 block	HttQ103 aggreg
COc1ccc(Cl)cc1NC(=S)NNC(=O)c1cccs1	-12%	-5%[46 µM]	.	0%[10 µM]	10µM*	-8%[9.22 µM]
COc1cccc(-c2nnc(NC(=O)c3cccc(F)c3)o2)c1	.	.	.	19%[10 µM]	.	6%[9.22 µM]
Cc1nnc(NC(=O)CSc2nnc(Cc3cccn3C)n2-c2ccccc2)s1	2%	-3%	-2%	-3%	-17%	-24%
Cc1cc(C)c(C#N)c(SCS(=O)Cc2ccc(Cl)cc2)n1 (configuration not stated)	-4%	-4%	-17%	-22%	?	-1%
Cc1ccccc1C(=O)Nc1nc(=S)ss1	-3%	-7%	14µM*	-14%	3.2µM*	5%
O=C(NCCN1CCc2ccccc2C1)C1CCN(S(=O)(=O)N2CCC3(CC2)OCCO3)CC1	-5%	1%	-9%	-17%	?	-21%
C=CCn1c(SCC(=O)NCCOC)nnc1-c1cc2c(s1)CCC(CC)C2 (configuration not stated)	4%	?	18µM*	0%[1.9 µM]	?	-27%
COc1ccc(N(C(=O)c2ccccc2)S(=O)(=O)c2cccs2)cc1	1%	?	.	-13%[1.9 µM]	?	22%[9.22 µM]
Cc1nn(Cc2ccccc2)c(C)c1/C=N/NC(=O)c1cccnc1	-4%	-13%	32µM*	6%[10 µM]	-6%	16%
O=C(N1CCCCC1)N1CCN(S(=O)(=O)c2ccc(Cl)cc2)CC1	-2%	?	.	9%[10 µM]	2%	3%[9.22 µM]
COc1cccc(NC(=S)N2CCn3cccc3C2c2cccnc2)c1 (configuration not stated)	3%	-19%[46 µM]	.	-26%	14µM*	-14%
Cc1ccc(C(=O)c2ccc([N+](=O)[O-])cc2)cc1	-2%	28%	-12%	12%	-7%	-31%
CC(C)n1c(N2CCN(CC(=O)NCc3cccs3)CC2)nc2ccccc21	-2%	-19%	-11%	-8%[10 µM]	10µM*	?
C#CCOCCOCCOCCNc1nc(N2CCN(C(=O)[C@H](CCCCN)n3cc([C@@H](N)C(C)CC)nn3)CC2)nc(N2CCN(C(=O)[C@H](CCCCN)n3cc([C@@H](N)CO)nn3)CC2)n1 (some centres not stated)	.	.	.	40%[10 µM]	?	3%[9.22 µM]
CCOC(=O)N1CCN(S(=O)(=O)c2cc([N+](=O)[O-])ccc2C)CC1	0%	.	.	-9%	-6%	5%
Nc1c(N2CCCC2)cc(Cl)c2nonc12	.	-19%	.	-23%[0.074 µM]	?	-15%
Oc1ccc2ccccc2c1C=Nc1ccc(N2CCOCC2)cc1	-7%	-7%	20µM*	15%	4.5µM*	?
Cc1cccc(C)c1NC(=O)CSCCO	0%	2%	-10%	-5%[10 µM]	5%	1%
c1ccc(C2=Nc3ccccc3NC(c3ccccc3)C2)cc1 (configuration not stated)	0%	-16%	-7%	1%	-6%	20%
O=C(NCc1ccccc1)c1ccc2c(=O)n(CC3CCCO3)c(=S)[nH]c2c1 (configuration not stated)	-1%	19%	-5%	-31%	2.8µM*	-14%
Cc1nnc(NC(=O)CSc2cn(CCNC(=O)c3ccccc3)c3ccccc23)s1	-2%	?	-1%	-12%	1.6µM*	6%
COc1ccc2c(c1)C(=O)C(=O)N2	-8%	-14%	-15%	28%[10 µM]	22µM*	14%
CCCCCC(=O)Nc1nc(C)c(-c2csc(Nc3ccccc3OC)n2)s1	-2%	-2%	?	-59%	?	-11%
O=C(O)/C=C\C(=O)NNC(=O)c1cc(-c2ccccc2)n[nH]1	.	.	.	7%[10 µM]	25µM*	33%[9.22 µM]
